The results in this text go back to ChEMBL document CHEMBL3988442, “University of Dundee, Small-Polar-MMV Screening Library” (2021).

The target of this experiment is AMP-activated protein kinase, AMPK (Homo sapiens) (UniProt P54646+O43741+P54619+Q9UGJ0+Q9Y478+Q13131+Q9UGI9). In words: AMP-dependent Kinase enzyme assay. An in vitro enzyme assay that detects ADP turnover that is directly proportional to AMPK activity. This uses naive AMPK that is activated during the assay with MK-8722. The class given is functional. Set-up: scale not given: direction of the effect not stated beside the values. The settings on record: 30 µM.
For the compound `CCC1CN(CC(=O)Nc2sccc2C#N)CCO1` (stereo not given), the Percent Effect was -2.5%.
For `CCn1c(C(=O)N2CCN(CC(C)O)CC2)cc2ccccc21` (stereo not given), the Percent Effect was -6.74%.
`O=C(NCCCN1CCCC1)c1n[nH]c(=O)c2ccccc12`: the Percent Effect was 0.621%.
As to `COCC1CCCN(C(=O)c2cc(Cn3ccc4ccccc43)[nH]n2)C1` (stereo not given), the Percent Effect was found to be 0.36%.
Next, `CC(C)S(=O)(=O)NCC1CCCN(C(=O)c2ccc3c(c2)CCC3)C1` (stereo not given): 5.06%.
In the case of `N#Cc1c(F)cccc1N1CCC(NS(=O)(=O)c2cccs2)CC1`, the Percent Effect was found to be 24.6%.
As for `CNc1nc2c(c(C(=O)N3CCCC3)n1)CN(Cc1nccn1C)CC2`, the Percent Effect is -8.14%.
Consider `CC(C)CCN1CN=C(NS(=O)(=O)c2ccc(F)cc2)NC1`, for which the Percent Effect came to 4.23%.
Consider `CN(Cc1ncc(C(C)(C)C)o1)C1CCCN(c2cccnn2)C1` (stereo not given), for which the Percent Effect is -7.54%.
Next, `Cc1nc2cc(C3CCN(Cc4cccc(F)c4F)C3)nn2c(O)c1C` (stereo not given): 12.9%; `CCS(=O)(=O)CCN1CCCC1c1noc(C2CC2)n1` (stereo not given): -7.83%; `Cc1nc(Cn2nc(C3CCNCC3)n(Cc3ccccc3)c2=O)no1`: 0.118%.
Take `CN(C)C(=O)COC1COC2(CCN(S(C)(=O)=O)CC2)C1` (stereo not given): the Percent Effect was determined as 1.81%.
Next, `CCNC(=O)NC(=O)CSC(C)c1c(F)cccc1F` (stereo not given): 1.21%; `Cn1cccc1CNC(=O)CCCc1nnc2ccccn12`: -2.6%.
With `Cc1cccc(CN(Cc2ccc(C)o2)C2CC(C)(C)NC(C)(C)C2)n1`, the Percent Effect stood at 9.39%.
In the case of `Cc1ccc(C2CSCCN2C(=O)c2ccsc2)o1` (stereo not given), the Percent Effect is 5.16%.
The same measure for `Cc1csc(N2CCN(C(=O)CCC(=O)c3ccc(C)s3)CC2)n1`: -7.25%; for `O=C(c1cnccn1)N1C[C@@H]2CC[C@H](C1)N(C(=O)Cc1ccsc1)C2`: 5.34%; for `Cc1ncsc1C(=O)N1CCCC(c2noc(C(C)C)n2)C1` (stereo not given): -8.18%.
